Tau fibril ThT: qHTS for Inhibitors of Tau Fibril Formation, Thioflavin T Binding; Potency, µM (series often up to 57.4 µM), usual class: inhibitors; 270,000 compounds, 2.1% hits; recombinant tau K18 P301L, heparin-induced fibrillization, ThT fluorescence; note: nearly all actives have a fitted effect of over 55% in size
Target sequence (P10636 561-689 P618L limits assumed): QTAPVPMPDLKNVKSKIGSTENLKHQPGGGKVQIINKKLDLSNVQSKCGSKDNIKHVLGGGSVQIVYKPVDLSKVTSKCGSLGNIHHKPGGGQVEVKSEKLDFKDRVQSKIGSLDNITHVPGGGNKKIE
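Recombinant human tau K18 fragment […] carrying P301L, 15 uM unlabeled plus 0.24 uM Alexa 594-labeled, was fibrillized with 20 uM heparin in 100 mM sodium acetate pH 7 for 6 hr at 37 C; 30 uM ThT fluorescence read after 1 hr.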
GoLoco inh red: qHTS Assay for Inhibitors of RGS12 GoLoco Motif Activity (Red Fluorophore) | Gai1:RGS12 GoLoco peptide FP, rhodamine, 10 min | Potency, µM (titrated, usually from 61.6 µM), most hits filed as inhibitors | 230,000 compounds, 0.44% hits | AID 880, 2007; active = well fitted inhibition curve with a large enough effect, not every such curve was filed as active; inactive = no such curve, though single readings can be large or run the other way; note: nearly all actives have a fitted effect of over 30% in size
TRb-SRC2 inh: qHTS for Inhibitors of the Interaction of Thyroid Hormone Receptor and Steroid Receptor Coregulator 2. AID 1469, 2008. TRbeta-SRC2 peptide binding, fluorescence polarization; receptor liganded with 1 µM T3. Potency, µM (series often up to 106 µM), most hits filed as inhibitors. 280,000 compounds, 0.065% hits. Thyroid hormone receptor beta (Homo sapiens), P10828; note: nearly all actives have a fitted effect of over 50% in size
Target sequence (P10828 whole entry, looked up): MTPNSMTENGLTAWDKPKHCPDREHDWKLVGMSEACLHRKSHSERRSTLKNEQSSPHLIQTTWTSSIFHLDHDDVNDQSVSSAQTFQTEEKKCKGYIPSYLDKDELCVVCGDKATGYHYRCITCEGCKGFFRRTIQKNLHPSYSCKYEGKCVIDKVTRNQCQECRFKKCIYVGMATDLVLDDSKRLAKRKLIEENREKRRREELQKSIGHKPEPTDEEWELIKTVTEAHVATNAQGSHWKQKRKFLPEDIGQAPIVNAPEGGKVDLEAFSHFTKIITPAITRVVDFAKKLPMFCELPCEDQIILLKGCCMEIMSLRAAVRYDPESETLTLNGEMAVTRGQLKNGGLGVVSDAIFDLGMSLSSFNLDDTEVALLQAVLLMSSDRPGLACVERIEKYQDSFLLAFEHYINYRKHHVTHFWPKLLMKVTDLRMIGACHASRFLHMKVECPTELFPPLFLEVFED
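Human TRb LBD (0.6 uM) plus Texas Red-labeled SRC2 peptide (20 nM), 1uM T3, 5% DMSO, 5 hr at ambient temperature. Decreased polarization (555/632 nm) flags inhibition; data normalized to free and bound peptide controls.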
Tau fibril FP: qHTS for Inhibitors of Tau Fibril Formation, Fluorescence Polarization; K18 P301L tau heparin fibrillization, Alexa594 FP, 6 h; Potency, µM (series often up to 57.7 µM), hits mostly inhibitors; 280,000 compounds, 0.39% hits; AID 1468, 2008; note: nearly all actives have a fitted effect of over 55% in size
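Quantitative HTS format: compounds meet 15 uM recombinant K18 P301L tau and Alexa 594-tau tracer in 100 mM sodium acetate pH 7; 20 uM heparin triggers fibrillization at 37 C over 6 hr; FP gives the signal.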
Tau fluor counter: Counterscreen qHTS for Inhibitors of Tau Fibril Formation, Fluorescence Polarization | 280,000 compounds, 0.93% hits | Potency, µM (doses to about 57.7 µM) | tau K18 P301L Alexa594 fluorescence, heparin fibrillization; note: nearly all actives have a fitted effect of over 55% in size
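Human tau K18 P301L (15 uM unlabeled, 0.24 uM Alexa 594-labeled) in 100 mM sodium acetate pH 7 with 20 uM heparin, 6 hr at 37 C. ThT 30 uM added, 1 hr ambient; Alexa 594 FP and total fluorescence read at 555/632 nm.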
TR SRC2 fluor cs: Total Fluorescence Counterscreen for Inhibitors of the Interaction of Thyroid Hormone Receptor and Steroid Receptor Coregulator 2; Potency, µM (titrated, usually from 106 µM); TRb/SRC2 Texas Red total fluorescence interference; 280,000 compounds, 0.29% hits; active = well fitted curve in either direction with a large enough effect; inconclusive = small, poorly fitted or top-dose-only effect
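Human TRβ ligand-binding domain (0.6 uM) and Texas Red SRC2 peptide (20 nM) in Tris buffer with 1 uM T3 and 5% DMSO were incubated with pinned compound for 5 hr at ambient temperature. Total fluorescence was computed as S + 2P (555/632 nm).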
Hits are given with their value; [ ] = dose if it differs, or a comment. Sampled rows, rich in hits. Any-hit rate of the full collection: about 3.2%. Unless noted, calls come from the whole dose curve; as a rule, active = well fitted curve in the direction sought with a large enough effect; inconclusive = small, poorly fitted or top-dose-only effect, or another doubt; inactive = no such curve, though single readings can be large; an effect the other way counts as inactive or inconclusive.

For CN1CCN(C2=Nc3c(Cl)cc(Cl)c4cccc2c34)CC1 the results were Tau fibril ThT 17.8µM, GoLoco inh red inactive, TRb-SRC2 inh inactive, Tau fibril FP inactive, Tau fluor counter inactive and TR SRC2 fluor cs inactive.
For O=C(NCC(c1cccnc1)N1CCc2ccccc2C1)C(=O)Nc1ccccc1 (configuration not stated) the results were Tau fibril ThT 1.6µM, TRb-SRC2 inh inactive, Tau fibril FP inactive, Tau fluor counter inactive and TR SRC2 fluor cs inactive.
Screening CCCCNC(=O)Cn1nc(N2CCN(c3ccccc3OC)CC2)ccc1=O returned Tau fibril ThT inactive, TRb-SRC2 inh inactive, Tau fibril FP inactive, Tau fluor counter inactive and TR SRC2 fluor cs inactive.
For Cc1nn(CCCC(=O)Nc2cc(Oc3ccccc3)cc([N+](=O)[O-])c2)c(C)c1[N+](=O)[O-] the results were Tau fibril ThT inactive, TRb-SRC2 inh inactive, Tau fibril FP inactive, Tau fluor counter 10µM[quencher] and TR SRC2 fluor cs inactive.
Cc1cccn2c(=O)c3cc(C#N)c(=O)n(-c4nnc(SCc5ccc(Cl)cc5)s4)c3nc12 was read as Tau fibril ThT inconclusive, TRb-SRC2 inh inactive, Tau fibril FP inactive, Tau fluor counter inconclusive and TR SRC2 fluor cs inactive.
For CC(C)C(=O)NC(c1ccccc1)c1cc([N+](=O)[O-])c2cccnc2c1O (configuration not stated) the results were Tau fibril ThT inconclusive, GoLoco inh red inactive, TRb-SRC2 inh inactive, Tau fibril FP inactive, Tau fluor counter inactive and TR SRC2 fluor cs inactive.
`CCOC(=O)CSc1nc(Nc2ccc3c(c2)OCO3)c2ccccc2n1` gave Tau fibril ThT inconclusive, GoLoco inh red inactive, TRb-SRC2 inh inactive, Tau fibril FP inactive, Tau fluor counter 13µM[quencher] and TR SRC2 fluor cs inactive.
`CC(C)[C@@H](CC(=O)N[C@@H]1CCCC[C@H]1C(=O)N[C@H](CC(=O)N[C@@H](CCC(=O)O)CC(=O)O)Cc1c[nH]c2ccccc12)NC(=O)C[C@H](CO)NC(=O)[C@@H]1CCCC[C@H]1N` gave Tau fibril ThT inactive, GoLoco inh red inactive, TRb-SRC2 inh inactive, Tau fibril FP inactive, Tau fluor counter inactive and TR SRC2 fluor cs inactive.
CC[C@H](C)[C@H](NC(=O)[C@H](Cc1ccc(O)cc1)NC(=O)[C@H](Cc1cnc[nH]1)NC(=O)[C@H](CCCNC(=N)N)NC(=O)[C@H](CC(C)C)NC(=O)[C@H](C)NC(=O)[C@H](CO)NC(=O)[C@H](Cc1ccc(O)cc1)NC(=O)[C@H](Cc1ccc(O)cc1)NC(=O)[C@H](CCCNC(=N)N)NC(=O)[C@H](C)NC(=O)[C@H](CC(C)C)NC(=O)[C@H](CC(=O)O)NC(=O)[C@H](CCC(=O)O)NC(=O)[C@H](C)NC(=O)[C@@H]1CCCN1C(=O)[C@H](C)NC(=O)[C@H](CC(=O)O)NC(=O)[C@H](CCC(=O)O)NC(=O)CNC(=O)[C@@H]1CCCN1C(=O)[C@H](CC(N)=O)NC(=O)[C@H](CC(=O)O)NC(=O)[C@@H]1CCCN1C(=O)[C@H](CCCCN)NC(=O)[C@H](CO)NC(=O)[C@@H]1CCCN1C(=O)[C@@H](N)Cc1ccc(O)cc1)C(=O)N[C@@H](CC(N)=O)C(=O)N[C@@H](CC(C)C)C(=O)N[C@@H](CC(C)C)C(=O)N[C@H](C(=O)N[C@@H](CCCNC(=N)N)C(=O)N1CCC[C@H]1C(=O)N[C@@H](CCCNC(=N)N)C(=O)N[C@@H](Cc1ccc(O)cc1)C(N)=O)[C@@H](C)O was read as TRb-SRC2 inh inactive and TR SRC2 fluor cs inactive.
CC(C)c1ccc(CNc2nc(-c3ccco3)nn2C(=O)c2ccc([N+](=O)[O-])cc2)cc1 was read as Tau fibril ThT inconclusive, TRb-SRC2 inh inactive, Tau fibril FP inactive, Tau fluor counter 16µM[quencher] and TR SRC2 fluor cs inactive.
`Cc1noc(C)c1-c1ccc2ncnc(NCc3cccn3C)c2c1` gave TRb-SRC2 inh inactive and TR SRC2 fluor cs inactive.
`COC(=O)c1cccc(NC(=S)NCc2ccc(Cl)cc2)c1` gave Tau fibril ThT inactive, GoLoco inh red inactive, TRb-SRC2 inh inactive, Tau fibril FP inconclusive, Tau fluor counter inconclusive and TR SRC2 fluor cs inactive.
CCOC(=O)c1c(NC(=O)CCCOc2ccc(C)cc2)sc2c1CCC(C)C2 (configuration not stated) was read as Tau fibril ThT inconclusive, TRb-SRC2 inh inactive, Tau fibril FP inactive, Tau fluor counter inconclusive and TR SRC2 fluor cs inactive.
`O=C(/C=C/c1ccc(OCc2ccccc2)c(OCc2ccccc2)c1)c1cccnc1` gave Tau fibril ThT inactive, GoLoco inh red inactive, TRb-SRC2 inh inactive, Tau fibril FP inactive, Tau fluor counter inactive and TR SRC2 fluor cs 1122µM[quencher].
`CC1C[N+](=C2C=C(N3CCOCC3)CC(C)(C)C2)CC(C)O1` (configuration not stated) gave Tau fibril ThT inactive, GoLoco inh red 25.1µM, TRb-SRC2 inh inactive, Tau fibril FP inactive, Tau fluor counter inactive and TR SRC2 fluor cs inactive.
For N#Cc1cccc(NC(=O)N2CCC3(CC2)CCN(C(=O)c2cccc(F)c2)CC3)c1 the results were GoLoco inh red inactive.
Screening CN1c2ccsc2C(O)=C(C(=S)Nc2ccc(F)c(Cl)c2)S1(=O)=O returned Tau fibril ThT 20µM, GoLoco inh red inactive, TRb-SRC2 inh inactive, Tau fibril FP inconclusive, Tau fluor counter inconclusive and TR SRC2 fluor cs inactive.
Screening CC(C)(C)c1ccc(O)c(C(C)(C)C)c1 returned TRb-SRC2 inh inactive and TR SRC2 fluor cs inactive.
Cc1ccc(S(=O)(=O)ON2C(=O)c3ccccc3C2=O)c(C)c1 was read as Tau fibril ThT 18µM, TRb-SRC2 inh inactive, Tau fibril FP inconclusive, Tau fluor counter inactive and TR SRC2 fluor cs inactive.
Nc1ncnc2oc(-c3ccco3)c(-c3ccco3)c12 was read as Tau fibril ThT 20µM, GoLoco inh red inactive, TRb-SRC2 inh inactive, Tau fibril FP inconclusive, Tau fluor counter inconclusive and TR SRC2 fluor cs inconclusive.
`N=C1/C(=C/c2ccc(-c3cccc(C(=O)O)c3)o2)C(=O)N=C2SC=C(c3ccccc3)N12` gave Tau fibril ThT 4.47µM, GoLoco inh red inactive, TRb-SRC2 inh inactive, Tau fibril FP inactive, Tau fluor counter inactive and TR SRC2 fluor cs inconclusive.
COc1cccc(-c2noc(COc3ccc(C(C)(C)C)cc3)n2)c1 was read as Tau fibril ThT inconclusive, TRb-SRC2 inh inactive, Tau fibril FP inactive, Tau fluor counter inactive and TR SRC2 fluor cs inactive.
For COc1ccc(-c2n[nH]c(C)c2-c2cnn(-c3ccccc3)c2)c(O)c1C the results were Tau fibril ThT inconclusive, GoLoco inh red inactive, TRb-SRC2 inh inactive, Tau fibril FP inconclusive, Tau fluor counter 13µM[quencher] and TR SRC2 fluor cs inactive.
COc1ccc(NC(=O)c2c(C)oc3ccc(O)c(CN4CCCCCC4)c23)cc1Cl was read as Tau fibril ThT inactive, TRb-SRC2 inh inactive, Tau fibril FP inactive, Tau fluor counter inactive and TR SRC2 fluor cs 794µM[quencher].
Screening C#CCCCO/N=C1/[C@H]2O[C@@H]2[C@@H](O)[C@H]2[C@H]1CCn1c(=O)n(C)c(=O)n12 returned Tau fibril ThT inactive[11.5 µM], TRb-SRC2 inh inactive[11.2 µM], Tau fibril FP inactive[11.6 µM], Tau fluor counter inactive[11.6 µM] and TR SRC2 fluor cs inactive[11.2 µM].
`CCOP(=O)(OCC)/C(=N/OC(=O)c1cccc([N+](=O)[O-])c1)C(N)=O` gave Tau fibril ThT inactive, GoLoco inh red inactive, TRb-SRC2 inh inactive, Tau fibril FP inactive, Tau fluor counter inactive and TR SRC2 fluor cs inactive.

Source: PubChem BioAssay
